{"source": "PubChem BioAssay AID1159580", "about": "(chemical genetic matrix, 2015)", "assay": "chemical genetic growth profiling, strain panel (AID 1159580);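 further: tested at 20 µM; growth read once vehicle control cultures reached saturation at 30 °C; 1 = growth at the plate median or of vehicle wells; lower values mean less growth of the strain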", "conditions": "S. cerevisiae deletion strains, growth OD", "note": "Hit rate of the full screen: of about 5,500 compounds, about 2,000 (36%) were called active. About 18% were inconclusive and are not listed. The list shows a part of the results. Values without a mark were called inactive. No stated cut-off is given here; in the data, active means normalized growth mostly below about 0.91 (no sharp cut-off); inconclusive means no clear call, values can overlap the other calls; inactive means mostly above about 0.92.", "data": [{"smiles": "COc1ccc(C(c2ccc(OC)cc2)C(Cl)(Cl)Cl)cc1", "values": [{"measurement": "normalized growth", "setting": "locus YAL013W, strain DEP1, hits give low values", "result": 1}, {"measurement": "normalized growth", "setting": "locus YAL021C, strain ccr4, hits give low values", "result": 0.989}, {"measurement": "normalized growth", "setting": "locus YAL026C, strain drs2, hits give low values", "result": 1.01}, {"measurement": "normalized growth", "setting": "locus YAL030W, strain snc1, hits give low values", "result": 1.02}, {"measurement": "normalized growth", "setting": "locus YBL061C, strain skt5, hits give low values", "result": 1.01}, {"measurement": "normalized growth", "setting": "locus YBR009C, strain hhf1, hits give low values", "result": 1.01}, {"measurement": "normalized growth", "setting": "locus YBR021W, strain FUR4, hits give low values", "result": 0.974}, {"measurement": "normalized growth", "setting": "locus YBR023C, strain chs3, hits give low values", "result": 0.998}, {"measurement": "normalized growth", "setting": "locus YBR171W, strain sec66, hits give low values", "result": 1}, {"measurement": "normalized growth", "setting": "locus YBR229C, strain ROT2, hits give low values", "result": 0.997}, {"measurement": "normalized growth", "setting": "locus YBR231C, strain swc5, hits give low values", "result": 1.01}, {"measurement": "normalized growth", "setting": "locus YBR279W, strain paf1, hits give low values", "result": 1.02}, {"measurement": "normalized growth", "setting": "locus YCL011C, strain gbp2, hits give low values", "result": 1.02}, {"measurement": "normalized growth", "setting": "locus YCL016C, strain dcc1, hits give low values", "result": 1.01}, {"measurement": "normalized growth", "setting": "locus YCL029C, strain bik1, hits give low values", "result": 0.981}, {"measurement": "normalized growth", "setting": "locus YCL061C, strain MRC1, hits give low values", "result": 1.01}, {"measurement": "normalized growth", "setting": "locus YCL069W, strain vba3, hits give low values", "result": 1.02}, {"measurement": "normalized growth", "setting": "locus YCR088W, strain abp1, hits give low values", "result": 1.01}, {"measurement": "normalized growth", "setting": "locus YDL005C, strain med2, hits give low values", "result": 1.01}, {"measurement": "normalized growth", "setting": "locus YDL035C, strain GPR1, hits give low values", "result": 0.999}, {"measurement": "normalized growth", "setting": "locus YDL040C, strain nat1, hits give low values", "result": 1.02}, {"measurement": "normalized growth", "setting": "locus YDL074C, strain BRE1, hits give low values", "result": 0.986}, {"measurement": "normalized growth", "setting": "locus YDL101C, strain DUN1, hits give low values", "result": 0.996}, {"measurement": "normalized growth", "setting": "locus YDL134C, strain PPH21, hits give low values", "result": 1}, {"measurement": "normalized growth", "setting": "locus YDL185W, strain tfp1, hits give low values", "result": 0.981}, {"measurement": "normalized growth", "setting": "locus YDL192W, strain arf1, hits give low values", "result": 0.992}, {"measurement": "normalized growth", "setting": "locus YDR001C, strain nth1, hits give low values", "result": 1.01}, {"measurement": "normalized growth", "setting": "locus YDR069C, strain doa4, hits give low values", "result": 0.992}, {"measurement": "normalized growth", "setting": "locus YDR101C, strain arx1, hits give low values", "result": 0.995}, {"measurement": "normalized growth", "setting": "locus YDR137W, strain rgp1, hits give low values", "result": 0.959}, {"measurement": "normalized growth", "setting": "locus YDR150W, strain NUM1, hits give low values", "result": 1}, {"measurement": "normalized growth", "setting": "locus YDR159W, strain sac3, hits give low values", "result": 0.972}, {"measurement": "normalized growth", "setting": "locus YDR162C, strain NBP2, hits give low values", "result": 1.01}, {"measurement": "normalized growth", "setting": "locus YDR195W, strain ref2", "result": 1.07}, {"measurement": "normalized growth", "setting": "locus YDR297W, strain sur2, hits give low values", "result": 1}, {"measurement": "normalized growth", "setting": "locus YDR318W, strain mcm21, hits give low values", "result": 0.996}, {"measurement": "normalized growth", "setting": "locus YDR334W, strain swr1, hits give low values", "result": 1.03}, {"measurement": "normalized growth", "setting": "locus YDR335W, strain msn5, hits give low values", "result": 1.01}, {"measurement": "normalized growth", "setting": "locus YDR388W, hits give low values", "result": 0.988}, {"measurement": "normalized growth", "setting": "locus YDR392W, strain spt3, hits give low values", "result": 0.957}, {"measurement": "normalized growth", "setting": "locus YDR502C, strain sam2, hits give low values", "result": 0.989}, {"measurement": "normalized growth", "setting": "locus YEL003W, strain gim4, hits give low values", "result": 0.994}, {"measurement": "normalized growth", "setting": "locus YEL037C, strain rad23, hits give low values", "result": 1.01}, {"measurement": "normalized growth", "setting": "locus YEL061C, strain CIN8 (second series), hits give low values", "result": 1.01}, {"measurement": "normalized growth", "setting": "locus YEL061C, strain CIN8, hits give low values", "result": 0.995}, {"measurement": "normalized growth", "setting": "locus YER015W, strain faa2, hits give low values", "result": 0.984}, {"measurement": "normalized growth", "setting": "locus YER016W, strain bim1, hits give low values", "result": 1.02}, {"measurement": "normalized growth", "setting": "locus YER110C, hits give low values", "result": 0.984}, {"measurement": "normalized growth", "setting": "locus YER111C, strain swi4, hits give low values", "result": 1.01}, {"measurement": "normalized growth", "setting": "locus YER155C, strain BEM2 (second series), hits give low values", "result": 1}, {"measurement": "normalized growth", "setting": "locus YER155C, strain BEM2, hits give low values", "result": 0.989}, {"measurement": "normalized growth", "setting": "locus YER167W, strain BCK2, hits give low values", "result": 0.996}, {"measurement": "normalized growth", "setting": "locus YFR010W, strain ubp6, hits give low values", "result": 1.01}, {"measurement": "normalized growth", "setting": "locus YGL078C, strain dbp3, hits give low values", "result": 0.991}, {"measurement": "normalized growth", "setting": "locus YGL086W, strain mad1, hits give low values", "result": 1.02}, {"measurement": "normalized growth", "setting": "locus YGL167C, strain pmr1, hits give low values", "result": 1.01}, {"measurement": "normalized growth", "setting": "locus YGL173C, strain kem1, hits give low values", "result": 1}, {"measurement": "normalized growth", "setting": "locus YGL227W, strain vid30, hits give low values", "result": 1.01}, {"measurement": "normalized growth", "setting": "locus YGL240W, strain doc1, hits give low values", "result": 1.02}, {"measurement": "normalized growth", "setting": "locus YGL248W, strain PDE1, hits give low values", "result": 0.987}, {"measurement": "normalized growth", "setting": "locus YGL253W, strain hxk2, hits give low values", "result": 0.997}, {"measurement": "normalized growth", "setting": "locus YGR078C, strain PAC10, hits give low values", "result": 1.01}, {"measurement": "normalized growth", "setting": "locus YGR135W, strain pre9, hits give low values", "result": 0.994}, {"measurement": "normalized growth", "setting": "locus YGR229C, strain SMI1, hits give low values", "result": 1}, {"measurement": "normalized growth", "setting": "locus YGR252W, strain gcn5, hits give low values", "result": 0.947}, {"measurement": "normalized growth", "setting": "locus YHR013C, strain ard1, hits give low values", "result": 0.949}, {"measurement": "normalized growth", "setting": "locus YHR027C, strain rpn1, hits give low values", "result": 1}, {"measurement": "normalized growth", "setting": "locus YHR030C, strain SLT2, hits give low values", "result": 1}, {"measurement": "normalized growth", "setting": "locus YHR079C, strain IRE1 (second series), hits give low values", "result": 0.979}, {"measurement": "normalized growth", "setting": "locus YHR094C, strain hxt1, hits give low values", "result": 0.994}, {"measurement": "normalized growth", "setting": "locus YHR129C, strain ARP1, hits give low values", "result": 1}, {"measurement": "normalized growth", "setting": "locus YHR142W, strain chs7, hits give low values", "result": 0.988}, {"measurement": "normalized growth", "setting": "locus YHR200W, strain rpn10, hits give low values", "result": 0.985}, {"measurement": "normalized growth", "setting": "locus YIL066C, strain RNR3, hits give low values", "result": 0.977}, {"measurement": "normalized growth", "setting": "locus YIL073C, strain SPO22, hits give low values", "result": 0.952}, {"measurement": "normalized growth", "setting": "locus YIL125W, strain kgd1, hits give low values", "result": 0.996}, {"measurement": "normalized growth", "setting": "locus YIR030C, strain dcg1, hits give low values", "result": 0.998}, {"measurement": "normalized growth", "setting": "locus YJL092W, strain hpr5, hits give low values", "result": 1.01}, {"measurement": "normalized growth", "setting": "locus YJL095W, strain BCK1 (second series), hits give low values", "result": 1.02}, {"measurement": "normalized growth", "setting": "locus YJL095W, strain BCK1, hits give low values", "result": 1.03}, {"measurement": "normalized growth", "setting": "locus YJL115W, strain asf1, hits give low values", "result": 1.01}, {"measurement": "normalized growth", "setting": "locus YJL129C, strain trk1, hits give low values", "result": "0.847 (active)"}, {"measurement": "normalized growth", "setting": "locus YJL134W, strain LCB3, hits give low values", "result": 0.989}, {"measurement": "normalized growth", "setting": "locus YJL154C, strain vps35, hits give low values", "result": 1.01}, {"measurement": "normalized growth", "setting": "locus YJL164C, strain tpk1, hits give low values", "result": 0.988}, {"measurement": "normalized growth", "setting": "locus YJL166W, strain qcr8, hits give low values", "result": 0.992}, {"measurement": "normalized growth", "setting": "locus YJL168C, strain set2, hits give low values", "result": 0.989}, {"measurement": "normalized growth", "setting": "locus YJL187C, strain SWE1 (second series), hits give low values", "result": 0.997}, {"measurement": "normalized growth", "setting": "locus YJL187C, strain SWE1, hits give low values", "result": 1.03}]}]}
